ChEMBL document CHEMBL4513146, “CO-ADD screening of Karazin Kharkiv National University (Ukraine) compounds”
Potency and affinity values are given separately.

Each compound was assayed on Klebsiella pneumoniae. Conditions: Concentration 32 ug.mL-1;; ASSAY_TEST Inhibition of Bacterial Growth; detection method Absorption (OD600); MEDIA CAMHB; plate type 384well; NBS; CORNING #3640; time 18 hr.

Which Inhibition does the source give for `Cc1cccc(NC(=O)CSc2nnc3c4cc(-c5ccc(F)cc5)nn4ccn23)c1C` here?
The Inhibition was 0.2%.

With `O=C(CSc1nnc2c(=O)n(-c3ccc(F)cc3)ccn12)c1ccccc1Cl` as the compound, how does the Inhibition read?
The Inhibition was 14.55%.

How did the Inhibition turn out when `CC(C)CCn1c(=O)c2ccccc2n2c(=O)n(CC#N)nc12` was run?
The Inhibition was 17.73%.

How did the Inhibition turn out when `Cc1ccc(NC(=O)Cn2nc3c(N4CCOCC4)nccn3c2=O)cc1F` was run?
Its Inhibition is 7.04%.

Which Inhibition does the source give for `CC(=O)c1ccc(NC(=O)Cn2nc3c4cc(-c5ccc(Cl)cc5)nn4ccn3c2=O)cc1` here?
The Inhibition was 16.61%.

`Cc1cccc(Oc2nccn3c(=O)n(CC(=O)N4CCN(c5ccc(F)cc5)CC4)nc23)c1C` was tested. Which Inhibition did it give?
The Inhibition was 7.83%.

How did the Inhibition turn out when `O=c1n(Cc2ccccc2F)nc2ccc(S(=O)(=O)N3CCCCCC3)cn12` was run?
The Inhibition was 2.58%.

How did the Inhibition turn out when `O=C(Cn1nc2c(N3CCOCC3)nccn2c1=O)Nc1cc(C(F)(F)F)ccc1Cl` was run?
The Inhibition was 12.08%.

How did the Inhibition turn out when `CN(C)C(=O)CSc1nnc2c(=O)n(-c3ccc(F)cc3)ccn12` was run?
The Inhibition was 10.89%.

`CCCc1nnc2c(=O)n(CC(=O)Nc3ccc(C(C)=O)cc3)c3ccccc3n12` was tested. Which Inhibition did it give?
Its Inhibition is 3.81%.

`CCCn1c(=O)c2sccc2n2c(=O)n(CC(=O)c3cc(C)ccc3C)nc12` was tested. Which Inhibition did it give?
The Inhibition was 9.58%.

`Cc1cc(C)cc(N(Cc2c(F)cccc2Cl)S(=O)(=O)c2cccn3cnnc23)c1` was tested. Which Inhibition did it give?
Its Inhibition is 7.41%.

For `Cc1nnc2c(S(=O)(=O)N(Cc3ccc(F)cc3)c3ccc(Cl)cc3)cccn12`, which Inhibition is on record?
Its Inhibition is 5.76%.

How did the Inhibition turn out when `CCc1cccc(NC(=O)CSc2nnc3c(=O)n(-c4ccccc4)ccn23)c1` was run?
Its Inhibition is 3.17%.

With `COc1ccccc1-n1ccn2c(SCc3ccccc3C)nnc2c1=O` as the compound, how does the Inhibition read?
Its Inhibition is 12.73%.
